Unmarked numbers belong to inactive results. The rule behind the calls is not given here.

This test is described as follows: inhibitors of hydroxyurea-induced Chk1 phosphorylation, primary screen, imaging, HeLa, phospho-Chk1 nuclear intensity (AID 1187). Note: test concentration not given here. The note with it: hydroxyurea-induced phospho-Chk1 immunofluorescence imaging, higher = more signal.
Regarding `CCOC(=O)C1=C[C@@H](C(C)C)N(S(=O)(=O)c2ccc(C)cc2)[C@H]1c1ccc(C(F)(F)F)cc1`, the z-score was 0.112.

Turning to `COCCCNC(=O)[C@@]1(Sc2ccc(C)cc2)CC(=O)N(C2Cc3ccccc3C2)[C@@H]1c1ccc(CO)cc1`, the z-score is 0.0579. `C[N+](C)(C)CCCC[C@@H]1NC(=O)[C@@H]2C[C@H](C(=O)NCCCCCCN)[C@H](c3cccc(OCCO)c3)N2C1=O`: the z-score was -0.386. With `C=CCC(OC(C)=O)[C@@H]1[C@@H](N(Cc2ccc(-c3ccccc3)cc2)C(=O)c2ccc(-c3ccccc3)cc2)c2cc(OCCCO)ccc2N1C(=O)c1ccc2ccccc2c1` (stereo partly drawn) the figure was -0.144. In the case of `CC1CC/C=C\[C@H]2OC34C=CCN(C(C)C)C(=O)[C@H]3N(CCO)C(=O)[C@@H]4C2C(=O)O1` (stereo partly drawn), the z-score is 0.0498.

Take `CCCNC(=O)[C@@H]1c2ccccc2C(=O)N(Cc2ccc(OC(F)(F)F)cc2)[C@H]1c1ccc(CO)cc1`: the z-score is -0.366. `CC(C)NC(=O)[C@@]1(C)c2ccccc2C(=O)N(Cc2ccc(OC(F)(F)F)cc2)[C@H]1c1ccc(CO)cc1`: the z-score was -0.0444.

`COc1ccc(CCNC(=O)[C@@]2(Cc3ccccc3I)c3ccccc3C(=O)N(C3CCCCC3)[C@H]2c2ccc(CO)cc2)cc1`: the z-score was -0.543.

These data come from PubChem BioAssay.
